# PubChem BioAssay
# Active and inactive are the calls of the source.
# System: Sonic hedgehog protein (Shh)
# Assay: small-molecule binders of Shh protein, primary screen, biochemical, small-molecule microarray, 635/667 nm fluorescence (AID 1151);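 also: Shh protein binding to compounds spotted on small-molecule microarray slides; score combines spot fluorescence intensity with signal-to-noise across triplicate slides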
# Settings: small-molecule microarray binding, 635 nm fluorescence; higher = more signal
row,Structure (SMILES),composite z-score
1,COCCOC(=O)N1C(=O)[C@@]2(c3cc(C#CCCO)ccc31)[C@H](C(=O)N1CCN(c3ncccn3)CC1)[C@H]1C(=O)O[C@H](c3ccccc3)[C@H](c3ccccc3)N1[C@@H]2c1ccccc1OCCO,0.842
2,COc1ccc(CCN2C(=O)[C@@]3(c4ccc([N+](=O)[O-])cc4)CC(=O)N(C4CCCCC4)[C@@H]3c3ccc(CO)cc32)cc1,1.19
3,CCOC(=O)C[C@H]1[C@H](OC(=O)c2ccc(C(=O)c3ccccc3)cc2)[C@@H](NC(=O)c2ccc(-c3ccccc3)cc2)c2cc(OCCCO)ccc2N1C(=O)c1ccccc1,1.08
4,COC(=O)C(CC#Cc1ccc2c(c1)[C@]1(C(=O)N2)[C@H](c2ccc(O)cc2)N2[C@H](c3ccccc3)[C@H](c3ccccc3)OC(=O)[C@H]2[C@@H]1C(=O)Nc1nc2ccccc2s1)C(=O)OC,1.62
5,O=C1[C@H]2C=C(Br)[C@H](C[C@@H]2OCCCCO)[C@@]12CO2,0.31
6,Cc1ccc(C(C)CC(O)C2C=CC3C(=O)N(c4ccccc4)C(=O)C3N2Nc2ccc([N+](=O)[O-])cc2)o1 (stereo not drawn),0.442
7,COCCOC(=O)N1C(=O)[C@@]2(c3cc(C#CCCO)ccc31)[C@H](C(=O)Nc1nc3ccccc3s1)[C@H]1C(=O)O[C@H](c3ccccc3)[C@H](c3ccccc3)N1[C@@H]2c1ccc(OCCO)cc1,1.56
8,CCCCC(O)C1C=CC2C(=O)N(c3ccccc3)C(=O)C2N1Nc1ccccc1F (stereo not drawn),-0.0688
9,[N-]=[N+]=Nc1ccccc1C[C@]1(C(=O)NCC(O)CO)N=C(c2ccc(OCCCO)cc2)O[C@H]1c1ccccc1N=[N+]=[N-] (stereo partly drawn),-0.524
10,C=C(CCCC)/C(=C/C[C@@H](OC(C)=O)c1ccccc1OCCO)c1cnc2ccccc2c1,1.02
11,OC([C@@H]1CC(c2ccccc2)=NO1)[C@H]1CC(c2ccccc2)=NO1 (stereo partly drawn),0.394
12,[N-]=[N+]=NCc1ccccc1[C@H]1OC(c2ccc(OCCCO)cc2)=N[C@@]1(Cc1ccccc1)C(=O)NCc1ccccc1,0.144
13,O=C(NCc1ccccc1)[C@@H]1c2ccccc2C(=O)N(CC23CC4CC(CC(C4)C2)C3)[C@H]1c1ccc(CO)cc1,1.83

# System: not listed separately
# Assay: E. coli DRC41 culture turbidity changes, primary screen, E. coli filamentation inducer project, strain DRC41, OD650, 48 h (AID 1152);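 also: E. coli MC1000 strain DRC41 lacking acrAB efflux pump and sulA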
# Settings: E. coli DRC41 (acrAB sulA), higher = more signal, called active from +8 up or from −8 down
row,Structure (SMILES),z-score
1,O=C1C2C=CC(C(O)C3CCCCC3)N(Nc3ccc([N+](=O)[O-])cc3)C2C(=O)N1c1ccccc1 (stereo not drawn),-1.13 (inactive)
2,C=CCNC(=O)[C@H]1[C@@H]2C(=O)O[C@@H](c3ccccc3)[C@@H](c3ccccc3)N2[C@@H](c2ccc(OCCO)cc2)[C@]12C(=O)N(C(=O)OCCOC)c1ccccc12,0.159 (inactive)
3,O=C1C2C=CC(C(O)c3c(F)cccc3Cl)N(Nc3ccccc3)C2C(=O)N1c1ccccc1 (stereo not drawn),-0.0623 (inactive)
4,CC(C)c1ccc(NN2C(C(O)c3cc(C(F)(F)F)cc(C(F)(F)F)c3)C=CC3C(=O)N(c4ccccc4)C(=O)C32)cc1 (stereo not drawn),-2.06 (inactive)
5,[N-]=[N+]=NCc1ccccc1C[C@]1(C(=O)O)N=C(c2ccc(OCCCO)cc2)O[C@H]1c1ccccc1N=[N+]=[N-],0.23 (inactive)
6,O=C1O[C@H](c2ccccc2)[C@H](c2ccccc2)N2[C@H]1[C@@H](C(=O)NC[C@H](O)c1ccccc1)[C@]1(C(=O)Nc3ccccc31)[C@H]2c1ccc(OCCO)cc1,-1.26 (inactive)
7,COC(=O)[C@@]1(Cc2ccc(F)cc2)[C@H]2c3cc(C(=O)N4CCCC4)n(Cc4ccc(C)o4)c3C[C@H]2CN1C(=O)c1ccccc1,-1.63 (inactive)
8,COc1ccc([Si](C)(C)[C@H]2[C@H](CCn3cc([C@H](O)c4ccccc4)nn3)O[C@@]3(C(=O)N(Cc4cccc(N5CCOC5=O)c4)c4ccccc43)[C@@H]2C)cc1,-0.454 (inactive)
9,COc1ccc(CCNC(=O)[C@@]2(C)c3ccccc3C(=O)N(Cc3cc(F)cc(C(F)(F)F)c3)[C@H]2c2ccc(CO)cc2)cc1,0.753 (inactive)
10,O=C1O[C@@H](c2ccccc2)[C@@H](c2ccccc2)N2[C@@H](c3ccc(OCCO)cc3)[C@]3(C(=O)Nc4ccccc43)[C@@H](C(=O)NC[C@H](O)c3ccccc3)[C@H]12,-0.29 (inactive)
11,C=C(/C(=C/C[C@@H](OC(C)=O)c1ccc(OCCO)cc1)c1cnc2ccccc2c1)C(C)C,1.14 (inactive)
12,O=C1OCC=C[C@H]2OC34C=CCN(CCN5CCOCC5)C(=O)[C@H]3N(CCCO)C(=O)[C@@H]4[C@@H]12 (stereo partly drawn),0.109 (inactive)
13,C=CC[C@]1(C(=O)NCCCOC)N=C(c2ccc(OCCCO)cc2)O[C@H]1c1ccccc1N=[N+]=[N-],0.239 (inactive)
14,COCC(=C=CC[C@H](O)c1ccccc1OCCO)C[C@H](O)c1cc(Cl)cc(Cl)c1O,-0.381 (inactive)
15,COC(=O)c1c(CC[C@@H](CO)NC(=O)N2CCC[C@H]2Cn2cc(-c3ccccn3)nn2)oc(C(C)=O)c1C(=O)OC,1.04 (inactive)
16,C=CCN(Cc1ccccc1)C(=O)C(c1cccs1)N(CCOCCO)C(=O)/C=C\C(=O)O (stereo not drawn),2.73 (inactive)
17,CCN(CC)c1ccc(N2CC=CC34O[C@@H]5/C=C\CCCOC(=O)C5[C@H]3C(=O)N(CCO)[C@@H]4C2=O)cc1 (stereo partly drawn),-0.0626 (inactive)
18,C=CC[C@@]1(C(N)=O)N=C(c2ccc(OCCCO)cc2)O[C@@H]1c1ccccc1CN=[N+]=[N-],0.0347 (inactive)

row,Structure (SMILES),z-score
1,O=C1c2ccccc2[C@](Cc2ccccc2I)(C(=O)NC2CC2)[C@H](c2ccc(CO)cc2)N1C1CCCCC1,0.0304 (inactive)
2,O=C(NCc1ccccc1)[C@@]1(CCS(=O)(=O)c2ccccc2)N=C(c2ccc(OCCCO)cc2)O[C@H]1c1ccccc1,1.06 (inactive)
3,CCCCCN1CC=CC23O[C@@H]4/C=C\CCCOC(=O)C4[C@H]2C(=O)N(CCCO)[C@@H]3C1=O (stereo partly drawn),2.27 (inactive)
4,C=CCNC(=O)[C@@H]1[C@H]2C(=O)O[C@H](c3ccccc3)[C@H](c3ccccc3)N2[C@H](c2ccccc2OCCO)[C@@]12C(=O)N(C(=O)OCCOC)c1ccc(C#CCNC(N)=O)cc12,-0.302 (inactive)
5,COCCOC(=O)N1C(=O)[C@@]2(c3cc(C#CCCO)ccc31)[C@H](C(=O)N1CCN(c3ncccn3)CC1)[C@H]1C(=O)O[C@H](c3ccccc3)[C@H](c3ccccc3)N1[C@@H]2c1ccccc1OCCO,1.21 (inactive)
6,COc1ccc(CCN2C(=O)[C@@]3(c4ccc([N+](=O)[O-])cc4)CC(=O)N(C4CCCCC4)[C@@H]3c3ccc(CO)cc32)cc1,-0.183 (inactive)
7,CCOC(=O)C[C@H]1[C@H](OC(=O)c2ccc(C(=O)c3ccccc3)cc2)[C@@H](NC(=O)c2ccc(-c3ccccc3)cc2)c2cc(OCCCO)ccc2N1C(=O)c1ccccc1,-0.948 (inactive)
8,COC(=O)C(CC#Cc1ccc2c(c1)[C@]1(C(=O)N2)[C@H](c2ccc(O)cc2)N2[C@H](c3ccccc3)[C@H](c3ccccc3)OC(=O)[C@H]2[C@@H]1C(=O)Nc1nc2ccccc2s1)C(=O)OC,1.25 (inactive)
9,O=C1[C@H]2C=C(Br)[C@H](C[C@@H]2OCCCCO)[C@@]12CO2,-1.11 (inactive)
10,Cc1ccc(C(C)CC(O)C2C=CC3C(=O)N(c4ccccc4)C(=O)C3N2Nc2ccc([N+](=O)[O-])cc2)o1 (stereo not drawn),-0.571 (inactive)
11,COCCOC(=O)N1C(=O)[C@@]2(c3cc(C#CCCO)ccc31)[C@H](C(=O)Nc1nc3ccccc3s1)[C@H]1C(=O)O[C@H](c3ccccc3)[C@H](c3ccccc3)N1[C@@H]2c1ccc(OCCO)cc1,0.372 (inactive)
12,CCCCC(O)C1C=CC2C(=O)N(c3ccccc3)C(=O)C2N1Nc1ccccc1F (stereo not drawn),-1.06 (inactive)
13,[N-]=[N+]=Nc1ccccc1C[C@]1(C(=O)NCC(O)CO)N=C(c2ccc(OCCCO)cc2)O[C@H]1c1ccccc1N=[N+]=[N-] (stereo partly drawn),0.394 (inactive)
14,C=C(CCCC)/C(=C/C[C@@H](OC(C)=O)c1ccccc1OCCO)c1cnc2ccccc2c1,-0.19 (inactive)
15,OC([C@@H]1CC(c2ccccc2)=NO1)[C@H]1CC(c2ccccc2)=NO1 (stereo partly drawn),2.12 (inactive)
16,[N-]=[N+]=NCc1ccccc1[C@H]1OC(c2ccc(OCCCO)cc2)=N[C@@]1(Cc1ccccc1)C(=O)NCc1ccccc1,0.336 (inactive)
17,O=C(NCc1ccccc1)[C@@H]1c2ccccc2C(=O)N(CC23CC4CC(CC(C4)C2)C3)[C@H]1c1ccc(CO)cc1,-1.09 (inactive)
